# According to PubChem BioAssay (NCI):
# About 79,000 compounds went through this panel and 15% of them were active in at least one assay; those are over-represented in the sample as a whole. A number with no mark means an inactive call. Calls of active or inactive are those of the source. Cut-off read from the data, not from the text of the source: active = growth inhibition above about 70%; inactive = the rest.
# What was measured:
# [1] = NCI Yeast Anticancer Drug Screen. Data for the rad52 strain (AID 147);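 note: 0% = growth of vehicle-treated control cultures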; conditions: S. cerevisiae rad52 mutant growth inhibition, hits give high values
# Method in brief: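 Growth of repair-deficient yeast cells was compared between compound-treated and vehicle-treated cultures to give percent inhibition.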
# [2] = NCI Yeast Anticancer Drug Screen. Data for the wt1 strain (AID 149);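 note: 0% = growth of vehicle-treated wt1 cultures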; conditions: S. cerevisiae wt1 strain (SPY 50644) growth inhibition, hits give high values
# Method in brief: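 wt1 yeast, compound-treated; % growth inhibition vs vehicle control.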
# [3] = NCI Yeast Anticancer Drug Screen. Data for the mgt1 strain (AID 153); conditions: S. cerevisiae mgt1 mutant growth inhibition, hits give high values
# Method in brief: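 Compounds were applied to mgt1 mutant yeast, and growth was then compared against vehicle-treated control cultures to give percent inhibition.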
# [4] = NCI Yeast Anticancer Drug Screen. Data for the rad50 strain (AID 155);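 note: 0% = growth of vehicle-only cultures of the same strain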; conditions: S. cerevisiae rad50 strain growth inhibition, hits give high values
# Method in brief: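 Genetically altered yeast (DNA repair pathway); compound treatment; growth inhibition vs vehicle ctrl.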
# [5] = NCI Yeast Anticancer Drug Screen. Data for the mec2-1 strain (AID 157); conditions: S. cerevisiae mec2-1 strain, hits give high values
# Method in brief: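 Compounds were applied to mec2-1 yeast cells. Their growth was then compared with that of vehicle-treated cultures to give growth inhibition.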
# [6] = NCI Yeast Anticancer Drug Screen. Data for the rad14 strain (AID 159);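 note: 0% = growth of vehicle-treated control cultures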; conditions: S. cerevisiae rad14 strain growth inhibition, hits give high values
# Method in brief: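 Test compounds were applied to a repair-deficient yeast strain. Its growth was then compared with that of cultures given vehicle alone, and inhibition was expressed relative to those controls.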
# [7] = NCI Yeast Anticancer Drug Screen. Data for the sgs1 mgt1 strain (AID 161);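 note: 0% = growth of cultures given vehicle only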; conditions: S. cerevisiae sgs1 mgt1 strain, hits give high values
# Method in brief: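 Growth of a repair-deficient yeast mutant was monitored after compound treatment and expressed as inhibition relative to vehicle-treated cultures.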
# [8] = NCI Yeast Anticancer Drug Screen. Data for the CLN2oe strain (AID 163);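 note: 0% = growth of vehicle-only control cultures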; conditions: S. cerevisiae CLN2oe strain, hits give high values
# Method in brief: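 Cells of an engineered yeast line with disturbed cell-cycle regulation are treated with compound. Inhibition of growth is then calculated relative to the vehicle-treated reference.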
# [9] = NCI Yeast Anticancer Drug Screen. Data for the cln2 rad14 strain (AID 165);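 note: 0% = growth equal to vehicle treated cultures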; conditions: S. cerevisiae cln2 rad14 strain, hits give high values
# Method in brief: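 Strain: cln2 rad14 yeast, altered in cell cycle control and DNA damage repair. Read-out: growth inhibition vs vehicle.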
# [10] = NCI Yeast Anticancer Drug Screen. Data for the bub3 strain (AID 167); conditions: S. cerevisiae bub3 mutant strain, hits give high values
# Method in brief: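 Yeast carrying a defined mutation is treated with each compound, and growth is compared with that of vehicle-exposed cells to give inhibition.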
# [11] = NCI Yeast Anticancer Drug Screen. Data for the wt2 strain (AID 169);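 note: 0% = growth of vehicle-treated yeast cultures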; conditions: S. cerevisiae wt2 strain growth inhibition, hits give high values
# Method in brief: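 Growth of compound-treated yeast is measured and expressed as inhibition relative to vehicle-only controls.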
# [12] = NCI Yeast Anticancer Drug Screen. Data for the mlh1 strain (AID 171);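 note: 0% = growth of vehicle-treated control cultures of the same strain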; conditions: S. cerevisiae mlh1 strain growth inhibition, hits give high values
# Method in brief: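 Test agents were incubated with yeast bearing a defined DNA damage repair or cell cycle control alteration; values are growth inhibition normalised to vehicle-treated cultures.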
# [13] = NCI Yeast Anticancer Drug Screen. Data for the sgs1 strain (AID 173);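 note: 0% = growth of vehicle-only control cultures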; conditions: S. cerevisiae sgs1 mutant, hits give high values
# Method in brief: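 Strain with an altered DNA repair or cell cycle pathway exposed to compound. Growth then measured. Value = inhibition versus vehicle control.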
# [14] = NCI Yeast Anticancer Drug Screen. Data for the mlh1 rad18 strain (AID 175); conditions: S. cerevisiae mlh1 rad18 strain growth inhibition, hits give high values
# Method in brief: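 A repair-deficient yeast strain is exposed to test compound, and growth is scored relative to vehicle-treated controls.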
# [15] = NCI Yeast Anticancer Drug Screen. Data for the rad18 strain (AID 177); conditions: S. cerevisiae rad18 mutant growth inhibition, hits give high values
# Method in brief: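 DNA-repair-defective yeast; compound treatment; growth inhibition scored against vehicle.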
# [16] = NCI Yeast Anticancer Drug Screen. Data for the rad50EPP+ strain (AID 151);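 note: 0% = growth of vehicle-treated control cultures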; conditions: S. cerevisiae rad50 mutant strain, hits give high values
# Method in brief: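 Measured: growth inhibition of rad50EPP+ yeast. Reference: vehicle-treated controls. Screen uses strains with defined genetic alterations in DNA damage repair or cell cycle control.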
# [17] = at 5.0 µM (retest, dose inferred, filed as 0.5)
# [18] = at 50.0 µM (retest, dose inferred, filed as 5.0)
smiles,measurement,setting,value
O=C(O)c1ccccc1NC(=S)c1ccccc1,growth inhibition,[1]; at 1.2 µM,-5%
same,growth inhibition,[1]; at 3.7 µM,-1%
same,growth inhibition,[1]; at 11.0 µM,-4%
same,growth inhibition,[1]; at 33.0 µM,7%
same,growth inhibition,[1]; at 100.0 µM,67%
same,growth inhibition,[2]; at 1.2 µM,4%
same,growth inhibition,[2]; at 3.7 µM,1%
same,growth inhibition,[2]; at 11.0 µM,-4%
same,growth inhibition,[2]; at 33.0 µM,-5%
same,growth inhibition,[2]; at 100.0 µM,26%
same,growth inhibition,[3]; at 1.2 µM,5%
same,growth inhibition,[3]; at 3.7 µM,0%
same,growth inhibition,[3]; at 11.0 µM,-3%
same,growth inhibition,[3]; at 33.0 µM,18%
same,growth inhibition,[3]; at 100.0 µM,81% (active)
same,growth inhibition,[4]; at 1.2 µM,-3%
same,growth inhibition,[4]; at 3.7 µM,-26%
same,growth inhibition,[4]; [17],53%
same,growth inhibition,[4]; at 11.0 µM,-20%
same,growth inhibition,[4]; at 33.0 µM,-11%
same,growth inhibition,[4]; [18],97% (active)
same,growth inhibition,[4]; at 50.0 µM,4.25%
same,growth inhibition,[4]; at 100.0 µM,83% (active)
same,growth inhibition,[5]; at 1.2 µM,-31%
same,growth inhibition,[5]; at 3.7 µM,-10%
same,growth inhibition,[5]; [17],63%
same,growth inhibition,[5]; at 11.0 µM,-26%
same,growth inhibition,[5]; at 33.0 µM,-23%
same,growth inhibition,[5]; [18],96% (active)
same,growth inhibition,[5]; at 50.0 µM,11.6%
same,growth inhibition,[5]; at 100.0 µM,10%
same,growth inhibition,[6]; at 1.2 µM,2%
same,growth inhibition,[6]; at 3.7 µM,4%
same,growth inhibition,[6]; at 11.0 µM,-4%
same,growth inhibition,[6]; at 33.0 µM,17%
same,growth inhibition,[6]; at 100.0 µM,68%
same,growth inhibition,[7]; [17],-20%
same,growth inhibition,[7]; [18],65%
same,growth inhibition,[7]; at 50.0 µM,-0.55%
same,growth inhibition,[8]; at 1.2 µM,0%
same,growth inhibition,[8]; at 3.7 µM,11%
same,growth inhibition,[8]; at 11.0 µM,6%
same,growth inhibition,[8]; at 33.0 µM,10%
same,growth inhibition,[8]; at 100.0 µM,33%
same,growth inhibition,[9]; [17],27%
same,growth inhibition,[9]; [18],54%
same,growth inhibition,[9]; at 50.0 µM,1%
same,growth inhibition,[10]; at 1.2 µM,-16%
same,growth inhibition,[10]; at 3.7 µM,-12%
same,growth inhibition,[10]; [17],16%
same,growth inhibition,[10]; at 11.0 µM,0%
same,growth inhibition,[10]; at 33.0 µM,5%
same,growth inhibition,[10]; [18],79% (active)
same,growth inhibition,[10]; at 50.0 µM,17.4%
same,growth inhibition,[10]; at 100.0 µM,70% (active)
same,growth inhibition,[11]; at 1.2 µM,-1%
same,growth inhibition,[11]; at 3.7 µM,5%
same,growth inhibition,[11]; at 11.0 µM,1%
same,growth inhibition,[11]; at 33.0 µM,1%
same,growth inhibition,[11]; at 100.0 µM,42%
same,growth inhibition,[12]; at 1.2 µM,3%
same,growth inhibition,[12]; at 3.7 µM,5%
same,growth inhibition,[12]; at 11.0 µM,3%
same,growth inhibition,[12]; at 33.0 µM,5%
same,growth inhibition,[12]; at 100.0 µM,62%
same,growth inhibition,[13]; at 1.2 µM,-18%
same,growth inhibition,[13]; at 3.7 µM,-6%
same,growth inhibition,[13]; at 11.0 µM,-12%
same,growth inhibition,[13]; at 33.0 µM,-4%
same,growth inhibition,[13]; at 100.0 µM,53%
same,growth inhibition,[14]; [17],43%
same,growth inhibition,[14]; [18],99% (active)
same,growth inhibition,[14]; at 50.0 µM,1.6%
same,growth inhibition,[15]; at 1.2 µM,-16%
same,growth inhibition,[15]; at 3.7 µM,-4%
same,growth inhibition,[15]; at 11.0 µM,-8%
same,growth inhibition,[15]; at 33.0 µM,16%
same,growth inhibition,[15]; at 100.0 µM,69%
Oc1ccc(NCn2c(=S)sc3ccccc32)cc1,growth inhibition,[1]; at 1.2 µM,-1%
same,growth inhibition,[1]; at 3.7 µM,-10%
same,growth inhibition,[1]; at 11.0 µM,-7%
same,growth inhibition,[1]; at 33.0 µM,38%
same,growth inhibition,[1]; at 100.0 µM,97% (active)
same,growth inhibition,[2]; at 1.2 µM,-24%
same,growth inhibition,[2]; at 3.7 µM,-17%
same,growth inhibition,[2]; at 11.0 µM,-16%
same,growth inhibition,[2]; at 33.0 µM,29%
same,growth inhibition,[2]; at 100.0 µM,97% (active)
same,growth inhibition,[16]; at 1.2 µM,-6%
same,growth inhibition,[16]; at 3.7 µM,-21%
same,growth inhibition,[16]; at 11.0 µM,-25%
same,growth inhibition,[16]; at 33.0 µM,-16%
same,growth inhibition,[16]; at 100.0 µM,82% (active)
same,growth inhibition,[4]; at 1.2 µM,-2%
same,growth inhibition,[4]; at 3.7 µM,12%
same,growth inhibition,[4]; [17],62%
same,growth inhibition,[4]; at 11.0 µM,5%
same,growth inhibition,[4]; at 33.0 µM,42%
same,growth inhibition,[4]; [18],100% (active)
same,growth inhibition,[4]; at 50.0 µM,58.5%
same,growth inhibition,[4]; at 100.0 µM,95% (active)
same,growth inhibition,[5]; at 1.2 µM,19%
same,growth inhibition,[5]; at 3.7 µM,27%
same,growth inhibition,[5]; [17],63%
same,growth inhibition,[5]; at 11.0 µM,26%
same,growth inhibition,[5]; at 33.0 µM,84% (active)
same,growth inhibition,[5]; [18],100% (active)
same,growth inhibition,[5]; at 50.0 µM,73.8% (active)
same,growth inhibition,[5]; at 100.0 µM,99% (active)
same,growth inhibition,[6]; at 1.2 µM,-11%
same,growth inhibition,[6]; at 3.7 µM,-8%
same,growth inhibition,[6]; at 11.0 µM,-6%
same,growth inhibition,[6]; at 33.0 µM,62%
same,growth inhibition,[6]; at 100.0 µM,98% (active)
same,growth inhibition,[7]; [17],2%
same,growth inhibition,[7]; [18],99% (active)
same,growth inhibition,[7]; at 50.0 µM,91.2% (active)
same,growth inhibition,[8]; at 1.2 µM,-16%
same,growth inhibition,[8]; at 3.7 µM,-13%
same,growth inhibition,[8]; at 11.0 µM,-32%
same,growth inhibition,[8]; at 33.0 µM,34%
same,growth inhibition,[8]; at 100.0 µM,97% (active)
same,growth inhibition,[9]; [17],58%
same,growth inhibition,[9]; [18],98% (active)
same,growth inhibition,[9]; at 50.0 µM,40%
same,growth inhibition,[11]; at 1.2 µM,-28%
same,growth inhibition,[11]; at 3.7 µM,-14%
same,growth inhibition,[11]; at 11.0 µM,-10%
same,growth inhibition,[11]; at 33.0 µM,64%
same,growth inhibition,[11]; at 100.0 µM,97% (active)
same,growth inhibition,[12]; at 1.2 µM,-44%
same,growth inhibition,[12]; at 3.7 µM,-23%
same,growth inhibition,[12]; at 11.0 µM,-9%
same,growth inhibition,[12]; at 33.0 µM,63%
same,growth inhibition,[12]; at 100.0 µM,97% (active)
same,growth inhibition,[13]; at 1.2 µM,4%
same,growth inhibition,[13]; at 3.7 µM,5%
same,growth inhibition,[13]; at 11.0 µM,4%
same,growth inhibition,[13]; at 33.0 µM,69%
same,growth inhibition,[13]; at 100.0 µM,96% (active)
same,growth inhibition,[14]; [17],51%
same,growth inhibition,[14]; [18],100% (active)
same,growth inhibition,[14]; at 50.0 µM,63%
same,growth inhibition,[15]; at 1.2 µM,-1%
same,growth inhibition,[15]; at 3.7 µM,-5%
same,growth inhibition,[15]; at 11.0 µM,-11%
same,growth inhibition,[15]; at 33.0 µM,48%
same,growth inhibition,[15]; at 100.0 µM,96% (active)
